“And” between values parts separate entries of the source, which are not always exact repeats. Identical values can stand only once. Results filed as inconclusive are left out. Where a call stands in place of a potency, no number is given. Values without a mark were called inactive. The source made the active and inactive calls. Calls come from the whole dose curve; as a rule, active = well fitted cell-killing curve with a large enough effect in the repeat runs; inconclusive = weak or mixed curves, or effect the other way; inactive = flat fitted curve, though single readings scatter.
Assays:
[1] = cAMP Responsive Elements (CRE) small molecule antagonists, cell-based qHTS assay: qHTS cell viability counter screen (AID 2060913); note: nearly all actives have a fitted effect of over 40% in size
How it was run: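 Cytotoxicity read in the same wells as the CRE-bla HEK293T antagonist assay: after 3 h compound with 0.25 uM NKH477 final and 2 h beta-lactamase substrate, CellTiter-Glo luminescence measured.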

[2] = cAMP Responsive Elements (CRE) small molecule agonists, cell-based qHTS assay: qHTS cell viability counter screen (AID 2060914);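 note: viability read after 3 h of compound exposure; nearly all actives have a fitted effect of over 50% in size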
How it was run: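 CRE-bla HEK293T cells in 10% dialyzed FBS medium were exposed to compounds for 3 h at 37C after 18 h plating. CellTiter-Glo was then added in the same wells, and luminescence was read after 30 min at room temperature.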
Potency is the fitted concentration of half-maximal effect.

| Structure (SMILES) | Potency [1] | Potency [2] | viability change, negative = cytotoxic [1] | activity change, negative = cytotoxicity [2] |
| --- | --- | --- | --- | --- |
| C=CCn1c(=O)n([C@@H]2O[C@H](CO)[C@@H](O)[C@H]2O)c2nc(N)[nH]c(=O)c21 | inactive | inactive | – | – |
| CSc1nnc(C(C)(C)C)c(=O)[nH]1 | inactive | inactive | – | – |
| O=C(O)c1cc2ccccc2nc1C(=O)O | inactive | inactive | – | – |
| COc1cccc(OC)c1C(=O)N[C@@H]1C(=O)N2[C@@H]1SC(C)(C)[C@@H]2C(=O)O | inactive | inactive | – | – |
| CCCCC(CC)CN1C(=O)C2C3C=CC(C3)C2C1=O (stereo not drawn) | inactive | inactive | – | – |
| CC1(O)CSC(C)(O)CS1 (stereo not drawn) | inactive | inactive | – | – |
| OC12N=C(c3ccccc3)SC1Cc1cc(Cl)ccc12 (stereo not drawn) | inactive | inactive | – | – |
| CCCCC1C(=O)N(c2ccccc2)N(c2ccccc2)C1=O | inactive | inactive | – | – |
| CCOC(=O)[C@H](CCc1ccccc1)N[C@H]1CCc2ccccc2N(CC(=O)O)C1=O | inactive | inactive | – | – |
| CCOC(=O)OCC/C(SC(=O)OCC)=C(\C)N(C=O)Cc1cnc(C)nc1N | inactive | inactive | – | – |
| Cc1cccc(C)c1NC(=O)CN1CCCC1 | inactive | inactive | – | – |
| OC1CCC(C2CCCCC2)CC1 (stereo not drawn) | inactive | inactive | – | – |
| O=C1OC(CN2CCOCC2)CN1/N=C/c1ccc([N+](=O)[O-])o1 (stereo not drawn) | inactive | inactive | – | – |
| O=c1oc(=O)c2cc3c(=O)oc(=O)c3cc12 | inactive | inactive | – | – |
| O[C@@H]([C@H](O)[C@H](O)CBr)[C@H](O)CBr | inactive | inactive | – | – |
| O=C(O[C@@H](C(=O)O)[C@@H](OC(=O)c1ccccc1)C(=O)O)c1ccccc1 | inactive | inactive | – | – |
| O=C(NCCN1CCOCC1)c1ccc(Cl)cc1 | inactive | inactive | – | – |
| CC[N+](CC)(CC)Cc1ccccc1 | inactive | inactive | – | – |
| CCOc1c(N2CCOCC2)cnn(C)c1=O | inactive | inactive | – | – |
| O=S(=O)(O)CCN1CCN(CCO)CC1 | inactive | inactive | – | – |
| CC(C)=CC(=O)O | inactive | inactive | – | – |
| COCCOC(=O)C1=C(C)NC(C)=C(C(=O)OC(C)C)C1c1cccc([N+](=O)[O-])c1 (stereo not drawn) | inactive | inactive | – | – |
| CO[Si](C)(OC)OC | inactive | inactive | – | – |

| Structure (SMILES) | Potency [1] | Potency [2] | viability change, negative = cytotoxic [1] | activity change, negative = cytotoxicity [2] |
| --- | --- | --- | --- | --- |
| C=C(C)C(=O)OCC(C)(C)COC(=O)C(=C)C | inactive | inactive | – | – |
| NCCS | inactive | inactive | – | – |
| NS(=O)(=O)c1cc2c(cc1C(F)(F)F)NC(Cc1ccccc1)NS2(=O)=O (stereo not drawn) | inactive | inactive | – | – |
| CCc1cccc(CC)c1N | inactive | inactive | – | – |
| OC/C=C/CO | inactive | inactive | – | – |
| CC(C)[C@@H]1CC[C@@H](C)CC1=O | inactive | inactive | – | – |
| CC(C)c1cccc(O)c1 | inactive | inactive | – | – |
| CCCCCCC(CO)CCCC (stereo not drawn) | inactive | inactive | – | – |
| COc1ccc(-c2cc(C(F)F)nn2-c2ccc(S(N)(=O)=O)cc2)cc1F | inactive | inactive | – | – |
| O=C1O[C@H]([C@H](O)CO)C(O)=C1O | inactive | inactive | – | – |
| O=c1[nH]c(=O)n([C@H]2C[C@H](O)[C@@H](CO)O2)cc1Br | inactive | inactive | – | – |
| CCC[C@H](N[C@@H](C)C(=O)N1[C@H](C(=O)O)C[C@@H]2CCCC[C@@H]21)C(=O)OCC | inactive | inactive | – | – |
| CCC(C)(O)CCC=C(C)C (stereo not drawn) | inactive | inactive | – | – |
| CC1=C(C(=O)O)N2C(=O)[C@@H](NC(=O)[C@H](N)c3ccc(O)cc3)[C@H]2SC1 | inactive | inactive | – | – |
| CC(=O)C1=C(C)[C@@H]2C[C@@]3(C1)[C@H](C)CC[C@H]3C2(C)C | inactive | inactive | – | – |
| C=C1C[C@H]2[C@@H]3C=C(C)C4=CC(=O)CC[C@]4(C)[C@H]3CC[C@]2(C)[C@@]1(OC(C)=O)C(C)=O | inactive | inactive | – | – |
| CC(C)(C)c1cc(Cc2cc(C(C)(C)C)c(O)c(C(C)(C)C)c2)cc(C(C)(C)C)c1O | inactive | inactive | – | – |
| CCCCOc1cc(C(=O)OCCN(CC)CC)ccc1N | inactive | inactive | – | – |
| CCCCCCCCCCCCCCC(=O)NC(CO)CCCCCCCCCCCCCC (stereo not drawn) | inactive | inactive | – | – |
| CCCCN=C(N)N=C(N)N | inactive | inactive | – | – |
| C1CCC(SSC2CCCCC2)CC1 | inactive | inactive | – | – |
| CO[Si](OC)(OC)c1ccccc1 | inactive | inactive | – | – |
| CNC(=O)Nc1ccc(Cl)c(Cl)c1 | inactive | inactive | – | – |

| Structure (SMILES) | Potency [1] | Potency [2] | viability change, negative = cytotoxic [1] | activity change, negative = cytotoxicity [2] |
| --- | --- | --- | --- | --- |
| COc1ccc(-n2nc(CCC(=O)N(C)O)cc2-c2ccc(Cl)cc2)cc1 | inactive | inactive | – | – |
| CCCCCCCCCC/C=C/C#N | inactive | inactive | – | – |
| C[C@@H](O)[C@H]1C(=O)N2C(C(=O)O)=C([C@H]3CCCO3)S[C@H]12 | inactive | inactive | – | – |
| NCCOCCN | inactive | inactive | – | – |
| Cc1cc([N+](=O)[O-])ccc1N | inactive | inactive | – | – |
| CCCCCCCCCCCCN(CCO)CCO | 60.9 µM (active) | 60.9 µM (active) | – | – |
| O=c1cc[nH]c(=S)[nH]1 | inactive | inactive | – | – |
| C=CCOC(=O)CCCCCC | inactive | inactive | – | – |
| C=C(C)C1CCC(C)(O)CC1 (stereo not drawn) | inactive | inactive | – | – |
| Cn1cc(C(=O)[C@@H]2CCc3nc[nH]c3C2)c2ccccc21 | inactive | inactive | – | – |
| CCCCCC(=O)CC | inactive | inactive | – | – |
| CC(C)(C)C1CCCCC1=O (stereo not drawn) | inactive | inactive | – | – |
| CC(=O)OC/C=C(\C)CCC=C(C)C | inactive | inactive | – | – |
| O=C(c1ccccc1)C1CCCCC1 | inactive | inactive | – | – |
| OCC1CC2CC1C1CCC(CO)C21 (stereo not drawn) | inactive | inactive | – | – |
| CC(C)(C)c1cc(CCC(=O)NN)cc(C(C)(C)C)c1O | inactive | inactive | – | – |
| NC(=O)CC[C@@H](N)C(=O)O | inactive | inactive | – | – |
| CCC(C)C(=O)OC (stereo not drawn) | inactive | inactive | – | – |
| CCCCOc1ccc(C(=O)CCN2CCCCC2)cc1 | inactive | inactive | – | – |
| CC(C)=CCl | inactive | inactive | – | – |
| CCCC(=O)OC(=O)CCC | inactive | inactive | – | – |
| C=CCCCCCCCCC(=O)O | inactive | inactive | – | – |
| OCCCCl | inactive | inactive | – | – |

| Structure (SMILES) | Potency [1] | Potency [2] | viability change, negative = cytotoxic [1] | activity change, negative = cytotoxicity [2] |
| --- | --- | --- | --- | --- |
| CC(=O)c1ccc([N+](=O)[O-])cc1 | inactive | inactive | – | – |
| Cc1coc2ccccc2c1=O | inactive | inactive | – | – |
| OCCOCC#CCOCCO | inactive | inactive | – | – |
| CCOCCOCCOC(C)=O | inactive | inactive | – | – |
| O=S(=O)(O)c1cc(S(=O)(=O)O)c2c(N=Nc3ccccc3)c(O)ccc2c1 | inactive | inactive | – | – |
| Cc1cccc([N+](=O)[O-])c1C | inactive | inactive | – | – |
| CC(C)(CO)[N+](=O)[O-] | inactive | inactive | – | – |
| COc1ccnc(CS(=O)c2nc3ccc(OC(F)F)cc3[nH]2)c1OC (stereo not drawn) | inactive | inactive | – | – |
| CC(=O)Oc1cccc2c1C(=O)c1c(OC(C)=O)cc(C(=O)O)cc1C2=O | inactive | inactive | – | – |
| CCCCNc1ccc(C(=O)OCCN(C)C)cc1 | inactive | inactive | – | – |
| CN(C)CCC=C1c2ccccc2C=Cc2ccccc21 | inactive | inactive | – | – |
| CCC(C)(CCC(C)C)C(=O)[O-].CCC(C)(CCC(C)C)C(=O)[O-].[Zn+2] (stereo not drawn) | inactive | inactive | – | – |
| c1ccc2c(CC3=NCCN3)cccc2c1 | inactive | inactive | – | – |
| O=[N+]([O-])c1cccc(Cl)c1 | inactive | inactive | – | – |
| CC(=O)OCc1ccc2c(c1)OCO2 | inactive | inactive | – | – |
| Cc1cccc(O)c1C | inactive | inactive | – | – |
| Cc1cc(N)c(S(=O)(=O)O)cc1Cl | inactive | inactive | – | – |
| SCCSCCS | inactive | inactive | – | – |
| Cc1ccc(C)c(OCCCC(C)(C)C(=O)O)c1 | inactive | inactive | – | – |
| CC(C)(C)[C@@H](O)[C@@H](Cc1ccc(Cl)cc1)n1cncn1 | inactive | inactive | – | – |
| COc1cc(C(C)C)c2c(c1)S(=O)(=O)N(COc1cc(=O)n3cccc(OCCN4CCCCC4)c3n1)C2=O | – | – | -2.74% [at 18.9 µM] | 4.87% [at 18.9 µM] |
| CCCCCCCCCCCCCCCC[N+](C)(C)CC | 57.1 µM (active) and 26.6 µM (active) | 54.6 µM (active) and 26.6 µM (active) | – | – |
| O=C1CCCCC1 | inactive | inactive | – | – |

| Structure (SMILES) | Potency [1] | Potency [2] | viability change, negative = cytotoxic [1] | activity change, negative = cytotoxicity [2] |
| --- | --- | --- | --- | --- |
| C[C@@H](O)[C@H]1C(=O)N2C(C(=O)O)=C(S[C@@H]3CN[C@H](CNS(N)(=O)=O)C3)[C@H](C)[C@H]12 | inactive | inactive | – | – |
| C1CCCCC1 | inactive | inactive | – | – |
| CCOC(=O)Cn1c(=O)sc2cccc(Cl)c21 | inactive | inactive | – | – |
| CCCCN(C)C | inactive | inactive | – | – |
| COCCC(=O)OC | inactive | inactive | – | – |
| COCC(C)N (stereo not drawn) | inactive | inactive | – | – |
| NS(=O)(=O)c1cc(-c2nn[nH]n2)c(NCc2cccs2)cc1Cl | inactive | inactive | – | – |
| CC(=O)c1ccc(S(=O)(=O)NC(=O)NC2CCCCC2)cc1 | inactive | inactive | – | – |
| CN1C[C@H](C(=O)N[C@]2(C)O[C@@]3(O)[C@@H]4CCCN4C(=O)[C@H](Cc4ccccc4)N3C2=O)C[C@@H]2c3cccc4[nH]cc(c34)C[C@H]21 | inactive | inactive | – | – |
| ClC/C=C/CCl | inactive | inactive | – | – |
| CC(C)CCCCCOC(=O)CCCCC(=O)OCCCCCC(C)C | inactive | inactive | – | – |
| CC(C)(C)c1nnc(NS(=O)(=O)c2ccccc2)s1 | inactive | inactive | – | – |
| CCCCCC(C)O (stereo not drawn) | inactive | inactive | – | – |
| CC(=O)N/N=C/c1ccc([N+](=O)[O-])o1 | inactive | inactive | – | – |
| CCOC(=O)COC(=O)c1cc(Oc2ccc(C(F)(F)F)cc2Cl)ccc1[N+](=O)[O-] | inactive | inactive | – | – |
| CCCCCCCCCCCCCCC1CO1 (stereo not drawn) | inactive | inactive | – | – |
| [Cl][Dy]([Cl])[Cl] | inactive | inactive | – | – |
| CC1(C)NC(=O)N(c2ccc([N+](=O)[O-])c(C(F)(F)F)c2)C1=O | inactive | inactive | – | – |
| CCN1CCc2nc(N)oc2CC1 | inactive | inactive | – | – |
| COc1c2occc2c(OC)c2c(=O)cc(C)oc12 | inactive | inactive | – | – |
| C[C@]12CC[C@@H]3c4ccc(O)cc4CC[C@H]3[C@@H]1CC[C@@H]2OC(=O)CCC1CCCC1 | inactive | inactive | – | – |
| O=Cc1ccccc1S(=O)(=O)O | inactive | inactive | – | – |

— PubChem BioAssay (Tox21)
